In the library only some 0.43% were active in any assay of this set; here they are far more common.
GAA glycogen mod – GAA glycogen-cleavage inhibition or activation. P10253. AID 2100. recombinant GAA, glycogen substrate, Amplex Red glucose oxidase fluorescence. Potency, µM (titrated, usually from 76.4 µM), actives largely listed as inhibitors. hit rate 0.38% among 300,000;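 also: the screen sought inhibitors and activators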
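qHTS, 1536-well; enzyme 4 nM final; cpd up to 77 uM; substrate bovine liver glycogen 30 ug; 50 mM citrate/phosphate pH 5.0, 0.01% Tween-20; 37 C, 40 min; Amplex Red detection 45 min RT; Hill fit → AC50.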
GLA spleen mod – inhibits or activates alpha-galactosidase in human spleen homogenate; human spleen homogenate, 4MU-alpha-Gal fluorescence, 40 min; Potency, µM (doses to about 80 µM), usual class: inhibitors; hit rate 0.008% among 240,000; AID 2107
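qHTS titration in buffer at pH 5.0. Alpha-galactosidase activity in spleen homogenate was measured via 4-methylumbelliferone release from 1 mM fluorogenic substrate after 40 min at 37C and a pH 10 stop. AC50 came from Hill fits of control-normalized data.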
N370S GC mod – inhibitors or activators of N370S glucocerebrosidase for Gaucher disease. N370S GC spleen homogenate, 4MU-glucoside fluorescence. Potency, µM (top dose mostly 59.4 µM), usual class: inhibitors. hit rate 0.092% among 330,000. AID 2101
GAA inhib – blocks human lysosomal alpha-glucosidase; P10253; purified human GAA, 4-MU-alpha-glucoside fluorescence; Potency, µM (highest dose often 76.9 µM), actives largely listed as inhibitors; hit rate 0.005% among 200,000; AID 1466
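Endpoint fluorogenic read: 20 min room-temperature reaction of 4 nM human alpha-glucosidase with 400 uM 4-methylumbelliferyl-alpha-D-pyranoside, pH 5.0, quenched with 1M NaOH/1M glycine pH 10. AC50 from Hill modeling.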
GAA spleen mod – lysosomal alpha-glucosidase (human) modulation. Potency, µM (highest dose often 79.9 µM), hits mostly inhibitors. hit rate 0.006% among 240,000. human spleen homogenate, 4-MU-alpha-glucoside fluorescence. P10253
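AC50 values come from Hill-equation fits of concentration-response data, normalized to no-enzyme and full-activity controls. Enzyme source: 1 ug human spleen homogenate; 1 mM fluorogenic 4-MU glucoside, pH 5.0 citrate buffer, 37 C, 40 min.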
GLA inh pH 4.5 – inhibitors of human alpha-galactosidase A at pH 4.5. activity change, negative = inhibition, % at 105 µM. 230,000 tested, under 10 active. AID 1467. purified enzyme, 4-MU-alpha-Gal fluorescence, pH 4.5
Target sequence (P06280 whole entry, looked up): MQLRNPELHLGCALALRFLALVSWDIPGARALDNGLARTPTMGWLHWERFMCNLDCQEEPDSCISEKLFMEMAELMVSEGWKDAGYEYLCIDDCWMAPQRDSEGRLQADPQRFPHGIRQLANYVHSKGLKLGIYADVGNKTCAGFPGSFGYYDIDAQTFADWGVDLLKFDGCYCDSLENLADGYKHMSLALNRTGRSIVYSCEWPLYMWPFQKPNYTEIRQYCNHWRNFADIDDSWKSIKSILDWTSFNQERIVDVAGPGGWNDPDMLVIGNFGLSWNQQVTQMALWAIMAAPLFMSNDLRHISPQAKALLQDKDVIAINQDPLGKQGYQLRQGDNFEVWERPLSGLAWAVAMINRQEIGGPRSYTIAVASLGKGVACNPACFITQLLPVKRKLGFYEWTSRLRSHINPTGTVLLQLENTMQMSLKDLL
A number is an active result; n = inactive; u = inconclusive; x = no result given; [ ] = remark or other dose. Calls follow the shape of the dose curve; as a rule, active = well fitted curve in the direction sought with a large enough effect; inconclusive = small, poorly fitted or top-dose-only effect, or another doubt; inactive = no such curve, though single readings can be large; an effect the other way counts as inactive or inconclusive.

SMILES	GAA glycogen mod	GLA spleen mod	N370S GC mod	GAA inhib	GAA spleen mod	GLA inh pH 4.5
COC(=O)c1ccc(NC(=S)Nc2ccc(O)cc2)cc1	7.9µM	n	n	n	n	n
Cc1c(N=Cc2nc3ccccc3n2C)c(=O)n(-c2ccccc2)n1C	11µM	n	n	n	n	n
CCN1CCCc2cc(CN(CCN3CCOCC3)C(=S)Nc3cccc(C)c3)ccc21	u	n	n	n	n	n
O=C(OCCN=C1NS(=O)(=O)c2ccccc21)C1CC(=O)N(c2ccc3ccccc3c2)C1 (centres undefined)	n	n	3.5µM	u	n	n
C=CCOC(=O)C(C(C)=O)C(NC(=O)OC)c1ccc2ccccc2c1 (centres undefined)	x	n[17.5 µM]	n[12.8 µM]	x	n[17.4 µM]	x
Cc1ccc(NS(=O)(=O)c2cc([N+](=O)[O-])ccc2NNC(=S)Nc2cc(C)ccc2C)c(C)c1	n	n	u	n	n	n
C[N+]1(C)CC[C@@H](OC(=O)[C@@](O)(c2ccccc2)C2CCCC2)C1	x	n	n	x	n	n
O=C1NN(c2ccc(Cl)c(Cl)c2)C(=O)/C1=C/c1cccc(OC(=O)c2cccs2)c1	n	n	n	n	n	n
COc1ccc(OC)c(-c2ccccc2/C=N/NS(=O)(=O)c2ccc(C)cc2)c1	x	n[17.5 µM]	n[12.8 µM]	x	n[17.4 µM]	x
CC(C)CO/N=C1/C[C@@H](O)[C@@H](O)[C@@H]2[C@@H]3C(=O)N(Cc4ccc5c(c4)OCO5)C(=O)[C@H]3CC[C@H]12	x	n[17.5 µM]	n[12.8 µM]	x	n[17.4 µM]	x
Cc1cc(C)cc(N(CC(=O)Nc2ccc(C)cc2Cl)S(=O)(=O)c2c(C)[nH]c(=O)[nH]c2=O)c1	n	x	0.251µM	x	x	x
CC(=O)OC[C@H]1O[C@@H](O/N=C(\C)CCN2CCCCc3nc(C)c(C)cc32)[C@H](OC(C)=O)[C@@H](OC(C)=O)[C@H]1OC(C)=O	x	n[17.5 µM]	n[12.8 µM]	x	n[17.4 µM]	x
O=C(N/N=C/c1ccc(O)c(O)c1)NC12CC3CC(CC(C3)C1)C2	10µM	x	n	x	x	x
O=C1CCCC=C1[C@H](CCc1ccccc1)OC(=O)c1ccc(Br)cc1	x	n[17.5 µM]	n[12.8 µM]	x	n[17.4 µM]	x
CCOc1ccc(-n2c(SCC(=O)Nc3ccc(CC)cc3)nc3c(oc4ccccc43)c2=O)cc1	n	x	x	x	x	x
C/C(=C\C(=O)c1cccnc1)Nc1ccc(O)cc1	14µM	n	n	n	n	n
CC#CCN1c2ccccc2[C@]23C[C@@H](C(=O)OC)N(S(=O)(=O)CCCC)C2=NC(C(=O)OC)=C(C(=O)OC)[C@H]13	x	n[17.5 µM]	n[12.8 µM]	x	n[17.4 µM]	n
Cc1ccc2nc(-c3ccc(C)o3)c(Nc3ccc4c(c3)OCCO4)n2c1	6.3µM	x	x	x	x	x
FC(F)(F)c1ccccc1-c1nccc(NCc2cccs2)n1	x	n	3.16µM	x	n	x
COc1ccccc1Nc1nc(N)nc(CN2CCCCC2)n1	n	n	n	n	n	n
COc1ccc(S(=O)(=O)Nc2c(C(=O)O)[nH]c3ccc(OC)cc23)cc1	u	x	n	x	x	x
COc1ccc(N2CCN(Cc3nc(N)nc(Nc4ccccc4OC)n3)CC2)cc1	40µM	n	n	n	n	n
COc1ccc(CNc2nc(-c3ccccc3CN(C)C)nc3ccccc23)c(OC)c1	x	n	n	x	n	n
S=C(NNC(=S)Nc1ccccc1)Nc1ccccc1	u	x	n	x	x	x
CC(C)(C)[C@]1(O)CCN2CC3c4ccccc4CCc4cccc(c43)[C@@H]2C1 (some centres undefined)	x	u	n	x	n	n
SMILES	GAA glycogen mod	GLA spleen mod	N370S GC mod	GAA inhib	GAA spleen mod	GLA inh pH 4.5
Cc1c(N=Cc2nc3ccccc3[nH]2)c(=O)n(-c2ccccc2)n1C	8.9µM	n	n	n	n	n
CO[C@H]1COC(=O)C/C=C\[C@H](C)COC(=O)[C@@H](C)NC(=O)C/C=C\[C@@H]1C	x	n[17.5 µM]	n[12.8 µM]	x	n[17.4 µM]	x
COc1ccc(OC2C=CC(C#Cc3ccccc3)OC2CO)cc1 (centres undefined)	x	n[17.5 µM]	n[12.8 µM]	x	n[17.4 µM]	x
CCCCOC(=O)c1cc(Cl)c(O)c(OC)c1	n	n	n	n	n	n
CN(C(=O)Cc1ccccc1OC(=O)c1ccccc1)c1ccccc1I	x	n	n	x	n	x
C#CCOCCOCCOCCNc1nc(N2CCN(C(=O)CCCCCCCCCCNC(=O)[C@H]([C@@H](C)CC)n3cc(CCCCCN)nn3)CC2)nc(N2CCN(C(=O)CCCCCCCCCCNC(=O)[C@H]([C@@H](C)CC)n3cc(CCCCN=C(N)N)nn3)CC2)n1	x	x	18µM	x	x	x
CC1(C)OC(C(O)(c2cc(F)c(F)c(F)c2)c2cc(F)c(F)c(F)c2)C(C(O)(c2cc(F)c(F)c(F)c2)c2cc(F)c(F)c(F)c2)O1 (centres undefined)	x	n[17.5 µM]	n[12.8 µM]	x	n[17.4 µM]	x
Cc1cc(C)cc(N(CC(=O)Nc2ccc(C(F)(F)F)cc2)S(=O)(=O)c2c(C)[nH]c(=O)[nH]c2=O)c1	n	x	2.24µM	x	x	x
O=C1CCCC/C1=C\Nc1ccc(O)cc1	8.8µM	n	u	n	n	n
C#CCOCCOCCOCCNc1nc(N2CCN(C(=O)CCCCCCCCCCNC(=O)[C@H]([C@@H](C)CC)n3cc(CCCCN=C(N)N)nn3)CC2)nc(N2CCN(C(=O)CCCCCCCCCCNC(=O)[C@H](CCCCN)n3cc(C)nn3)CC2)n1	x	x	16µM	x	x	x
C(C#CCCCCCCCCC[n+]1ccccc1)#CCCCCCCCCC[n+]1ccccc1	x	x	11.2µM	x	x	x
Nc1ncnc2c1ncn2[C@H]1O[C@@H](CSCC[C@@H](N)C(=O)O)[C@H](O)[C@@H]1O	x	n	n	x	n	x
CO[C@H]1COC(=O)C/C=C\[C@H](C)[C@@H](OC)COC(=O)[C@@H](C)NC(=O)C/C=C\[C@@H]1C	x	n[17.5 µM]	n[12.8 µM]	x	n[17.4 µM]	x
COc1ccc(S(=O)(=O)Nc2c(C(=O)O)[nH]c3ccc(OC)cc23)c(OC)c1	u	x	n	x	x	x
Cc1cc(C)c2c(=O)n(-c3ccccc3)[nH]c2n1	n	n	n	n	n	n
O=C(NCCCCc1ccccc1)C12CN(Cc3ccccc3)CC1C(c1cccc([N+](=O)[O-])c1)=NO2 (centres undefined)	n	n	n	n	n	n
Cc1cc(C)cc(NC(=O)Nc2c[nH]c(=O)[nH]c2=O)c1	n	x	x	x	x	x
CCCCCCC#CC1C=CC(Oc2ccc(C=O)cc2)C(CO)O1 (centres undefined)	x	n[17.5 µM]	n[12.8 µM]	x	n[17.4 µM]	x
COc1ccc(-n2c(=O)c3c4c(sc3n(Cc3cccc(F)c3)c2=O)CN(C(C)=O)CC4)c(OC)c1	n	n	n	n	n	n
C=CCc1ccc(O)c(-c2ccc(O)c(CC=C)c2)c1	35µM	n	n	x	n	n
Cc1cc(Br)ccc1NC(=O)c1ccc(NS(=O)(=O)c2c(C)noc2C)cc1	n	x	x	x	x	x
CC1=C(C(=O)Nc2cccnc2)C(c2ccc(Cl)cc2)n2nc(SCc3ccccc3)nc2N1 (centres undefined)	25µM	x	x	x	x	x
O=C(/C=C/c1ccc(O)c(O)c1)OC(Cc1ccc(O)c(O)c1)C(=O)O (centres undefined)	2µM	n	n	x	n	n
CCc1cc(-c2n[nH]c(C)c2-c2nc3ccccc3n2C)c(O)c(CN2CCN(C)CC2)c1O	8.9µM	n	n	n	n	n
CC(=O)Nc1sc2c(c1C(c1cccc(Cl)c1)N1CCN(CCO)CC1)CCCC2 (centres undefined)	n	n	17.8µM	n	n	n
Nc1ccc(-c2n[nH]c(=O)c3ccccc23)cc1N	18µM	n	n	u	n	n
Oc1ccc(-c2nc3ccccn3c2NCc2ccco2)cc1	14µM	n	u	n	n	n
Cc1nc(Nc2ccc(O)cc2)c2c3c(sc2n1)CCCC3	14µM	n	11µM	n	n	n

High-throughput results deposited in PubChem by National Center for Advancing Translational Sciences (NCATS).
